Test results taken from PubChem BioAssay (Tox21).
Inconclusive results are not listed. Calls of active or inactive are those of the source. Unless noted, calls follow the shape of the dose curve; as a rule, active = well fitted curve in the direction sought with a large enough effect in the repeat runs; inconclusive = weak or mixed curves; inactive = no such curve, though single readings can be large; an effect the other way counts as inactive or inconclusive.

What was measured:
[1] = qHTS assay to identify small molecule agonists of the progesterone receptor (PR) signaling pathway - cell viability counter screen (AID 1346799; calls by dose curve; also: nearly all actives have a fitted effect of over 45% in size; also: potency is read from the fitted curve at half-maximal effect)
Outline: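 Counter screen in the PR-UAS-bla HEK293T wells (2% charcoal-stripped FBS, 16 h compound exposure at 37 C) after the bla read. CellTiter-Glo added, 30 min at room temperature, luminescence read as cell viability.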

[2] = qHTS assay to identify small molecule antagonists of the TGF-beta/Smad signaling pathway - cell viability counter screen (AID 1346824); also: nearly all actives have a fitted effect of over 50% in size; also: potency is read from the fitted curve at half-maximal effect
Outline: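 SBE-bla HEK 293T cells, incubated overnight, then compound plus 0.25 ng/mL TGF-beta1 (stock added) for 5 hr at 37 C. Viability was read in the same wells by CellTiter-Glo luminescence after 30 min at room temperature.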

[3] = qHTS assay to identify small molecule agonists of the TGF-beta/Smad signaling pathway - cell viability counter screen (AID 1346829); also: nearly all actives have a fitted effect of over 45% in size; also: potency is read from the fitted curve at half-maximal effect
Outline: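 HEK 293T SBE-bla line, 5 hr compound exposure at 37 C, multiplexed CellTiter-Glo viability read by luminescence.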

[4] = molecular target: Thyrotropin-releasing hormone receptor (Homo sapiens) (UniProt P34981); assay: qHTS assay to identify small molecule antagonists of the thyrotropin-releasing hormone receptor (TRHR) signaling pathway (AID 1346877; active = well fitted inhibition curve with a large enough effect in the repeat runs, not every such curve was filed as active; also: series mostly up to about 51 µM; % is scaled to controls: 0 for no effect and ±100 for the full control effect)
Outline: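 Human TRHR in HEK293 cells; inhibition of the intracellular calcium rise triggered by 1 nM TRH was followed by fluorescence over 3 min. Compounds were run at 15 concentrations, three replicates each.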

[5] = Human pregnane X receptor (PXR) small molecule agonists, qHTS cell viability counter screen (AID 1346977); also: nearly all actives have a fitted effect of over 50% in size; also: potency is read from the fitted curve at half-maximal effect
Outline: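 PXR-Luc HepG2 cells (2,000/well, 5% charcoal-stripped FBS) preincubated 5 hr, then exposed to compounds 24 hr at 37 C. Viability read in the same wells by CellTiter-Fluor fluorescence, reagent added at 23 hr, 1 hr incubation.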

[6] = Caspase-3/7 induction in CHO-K1 cells by small molecules, qHTS cell viability counter screen (AID 1346979); also: nearly all actives have a fitted effect of over 35% in size; also: potency is read from the fitted curve at half-maximal effect
Outline: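 Wild-type CHO-K1 cells (1,500/well) treated with compound after 5 h plating; after 16 h at 37C, viability read as CellTiter-Fluor fluorescence following 1 h reagent incubation, in the same wells as the caspase read.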

[7] = Caspase-3/7 induction in CHO-K1 cells by small molecules, qHTS assay (AID 1346980); also: % is scaled to controls: 0 for no effect and ±100 for the full control effect; nearly all actives have a fitted effect of over 15% in size
Outline: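 Wild-type CHO-K1 cells exposed to compounds for 17hr at 37 C, 5% CO2. Caspase-3/7 activity then measured by Caspase-Glo 3/7 luminescence after 30min at room temperature.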

[8] = molecular target: Nuclear receptor subfamily 1 group I member 2 (Rattus norvegicus) (UniProt Q9R1A7); assay: Rat pregnane X receptor (rPXR) activation by small molecules, qHTS assay (AID 1346983); conditions: rPXR luciferase reporter cells, One-Glo luminescence, 24 h; max activation: active compounds read high; also: % is scaled to controls: 0 for no effect and ±100 for the full control effect; nearly all actives have a fitted effect of over 20% in size
Outline: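 Cell-based rPXR activation assay: rPXR cells, 2,000 per well, rested 5hr at 37 C, then exposed to compounds in DMSO for 24 hr at 37 C. Luciferase activity read by One-Glo luminescence after 30 min at room temperature.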

[9] = molecular target: Nuclear receptor subfamily 1 group I member 2 (Homo sapiens) (UniProt O75469); assay: CYP3A4 induction through human pregnane X receptor (PXR) by small molecules, qHTS assay (AID 1346984); also: % is scaled to controls: 0 for no effect and ±100 for the full control effect; nearly all actives have a fitted effect of over 40% in size
Outline: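 Human PXR activation is tracked via CYP3A4 promoter-luciferase in DPX-2 (HepG2) cells. Compounds treat cells for 24hr at 37C, and luminescence is read after One-Glo.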

[10] = molecular target: Nuclear receptor subfamily 1 group I member 2 (Homo sapiens) (UniProt O75469); assay: Human pregnane X receptor (PXR) activation by small molecules, qHTS assay (AID 1346985); also: nearly all actives have a fitted effect of over 40% in size; also: potency is read from the fitted curve at half-maximal effect; as to activation: % is scaled to controls: 0 for no effect and ±100 for the full control effect
Outline: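 DPX-2 cells (HepG2 co-transfected with a PXR response element and a CYP3A4-promoter luciferase construct) were seeded at 2,000 per well, rested 5 hr at 37C, then exposed to DMSO-dissolved compounds for 24 hr. Activation was read as luciferase luminescence.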

[11] = molecular target: Cytochrome P450 2D6 (Homo sapiens) (UniProt P10635); assay: Cytochrome P450 Family 2 Subfamily D Member 6 (CYP2D6) small molecule antagonists: luciferase reporter qHTS assay (AID 1671196); also: nearly all actives have a fitted effect of over 50% in size; also: potency is read from the fitted curve at half-maximal effect
Outline: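 Quantitative HTS of Tox21 chemicals against CYP2D6 using a luminescent proluciferin substrate. After NADPH addition, 1 h room-temperature reaction; luminescence recorded 20 min post detection reagent.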

[12] = molecular target: Cytochrome P450 2C19 (Homo sapiens) (UniProt P33261); assay: Cytochrome P450 Family 2 Subfamily C Member 19 (CYP2C19) small molecule antagonists: luciferase reporter qHTS assay (AID 1671197); also: nearly all actives have a fitted effect of over 65% in size; also: potency is read from the fitted curve at half-maximal effect
Outline: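 First, compounds are pinned into enzyme-substrate mix and held 10 min at room temperature. Second, NADPH regeneration solution is added and plates incubate 1 h at 37C. Third, detection reagent is added and luminescence read after 20 min.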

[13] = qHTS assay to identify small molecule agonists of the TGF-beta/Smad signaling pathway (AID 1346859; active = well fitted activation curve with a large enough effect in the signal ratio in the repeat runs, not every such curve was filed as active; the % refers to the signal ratio; also: series mostly up to about 77 µM; % is scaled to controls: 0 for no effect and ±100 for the full control effect)
Outline: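 SBE-bla HEK293T cells plated overnight, then compound exposure for 5 h at 37 C. Beta-lactamase reporter read with LiveBLAzer B/G FRET substrate after 2 h at room temperature, fluorescence at 405 nm excitation, 460/530 nm emission.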

[14] = molecular target: Thyrotropin-releasing hormone receptor (Homo sapiens) (UniProt P34981); assay: qHTS assay to identify small molecule agonists of the thyrotropin-releasing hormone receptor (TRHR) signaling pathway (AID 1346891; calls by dose curve; also: series mostly up to about 58 µM; % is scaled to controls: 0 for no effect and ±100 for the full control effect)
Outline: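 HEK293 cells expressing TRHR plated 18 h at 37 C/5% CO2, calcium dye-loaded 2 h at 37 C, then compound added (agonist mode); kinetic calcium fluorescence read 3 min at 1 s intervals; 15 concentrations in triplicate.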

[15] = Caspase-3/7 induction in HepG2 cells by small molecules, qHTS assay (AID 1346978); also: nearly all actives have a fitted effect of over 15% in size; also: potency is read from the fitted curve at half-maximal effect
Outline: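 Wild-type HepG2 cells, 2,000/well, settled 5 hr at 37 C and 5% CO2, then compound-treated for 17 hr; caspase-3/7 activity read by luminescent Caspase-Glo 3/7 after 30 min at room temperature.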

[16] = Caspase-3/7 induction in HepG2 cells by small molecules, qHTS cell viability counter screen (AID 1346981); also: nearly all actives have a fitted effect of over 30% in size; also: potency is read from the fitted curve at half-maximal effect
Outline: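 The parent HepG2 line is plated at 2,000 cells per well and rested 5 hr before compound pinning from DMSO stocks. Following a 16-hr treatment at 37 C, a fluorogenic live-cell substrate (CellTiter-Fluor) reports viability after 1 hr.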

[17] = molecular target: Nuclear receptor subfamily 1 group I member 2 (Homo sapiens) (UniProt O75469); assay: Human pregnane X receptor (PXR) small molecule agonists, qHTS assay (AID 1346982); also: nearly all actives have a fitted effect of over 35% in size; also: potency is read from the fitted curve at half-maximal effect
Outline: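 After plating in 5% charcoal-stripped FBS and a 5 hr rest, PXR-Luc HepG2 cells received compounds in DMSO. Following 24 hr at 37 C, ONE-Glo was added and light output read.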

[18] = qHTS assay to identify small molecule antagonists of the progesterone receptor (PR) signaling pathway - cell viability counter screen (AID 1346798); also: potency is read from the fitted curve at half-maximal effect; nearly all actives have a fitted effect of over 50% in size
Outline: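 PR-UAS-bla HEK293T cells, 3,000/well in 2% charcoal-stripped FBS medium, dosed with compounds plus R5020 agonist and incubated 16 h at 37C. Viability then measured in the same wells by CellTiter-Glo luminescence after 30 min at RT.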

Cytochrome P450 2C19 (Homo sapiens), sequence (P33261 whole entry, looked up): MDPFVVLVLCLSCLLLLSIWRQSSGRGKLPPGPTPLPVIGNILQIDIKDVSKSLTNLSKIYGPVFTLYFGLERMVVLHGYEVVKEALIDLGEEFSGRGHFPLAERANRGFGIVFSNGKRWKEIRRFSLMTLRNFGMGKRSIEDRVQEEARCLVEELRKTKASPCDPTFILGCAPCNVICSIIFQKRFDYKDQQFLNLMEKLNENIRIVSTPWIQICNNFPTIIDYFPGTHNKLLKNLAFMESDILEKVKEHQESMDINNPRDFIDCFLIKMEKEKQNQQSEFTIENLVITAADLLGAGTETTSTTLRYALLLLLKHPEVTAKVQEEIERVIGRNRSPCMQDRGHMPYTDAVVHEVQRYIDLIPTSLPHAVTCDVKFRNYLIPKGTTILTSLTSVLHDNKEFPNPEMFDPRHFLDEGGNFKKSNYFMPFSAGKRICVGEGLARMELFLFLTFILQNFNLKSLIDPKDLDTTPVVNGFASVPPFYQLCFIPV
Nuclear receptor subfamily 1 group I member 2 (Homo sapiens), sequence (O75469 whole entry, looked up): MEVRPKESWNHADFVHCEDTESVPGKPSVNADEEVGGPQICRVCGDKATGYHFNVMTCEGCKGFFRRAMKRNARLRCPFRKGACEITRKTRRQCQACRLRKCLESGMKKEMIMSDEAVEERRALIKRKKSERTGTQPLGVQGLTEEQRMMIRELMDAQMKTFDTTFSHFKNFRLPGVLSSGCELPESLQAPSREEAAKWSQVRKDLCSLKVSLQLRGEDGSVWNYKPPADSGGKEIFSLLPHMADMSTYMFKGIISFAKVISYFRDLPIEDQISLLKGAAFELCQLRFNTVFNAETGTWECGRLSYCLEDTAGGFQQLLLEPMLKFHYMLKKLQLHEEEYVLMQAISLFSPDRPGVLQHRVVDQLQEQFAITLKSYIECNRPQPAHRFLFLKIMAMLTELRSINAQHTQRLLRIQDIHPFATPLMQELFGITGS
Cytochrome P450 2D6 (Homo sapiens), sequence (P10635 whole entry, looked up): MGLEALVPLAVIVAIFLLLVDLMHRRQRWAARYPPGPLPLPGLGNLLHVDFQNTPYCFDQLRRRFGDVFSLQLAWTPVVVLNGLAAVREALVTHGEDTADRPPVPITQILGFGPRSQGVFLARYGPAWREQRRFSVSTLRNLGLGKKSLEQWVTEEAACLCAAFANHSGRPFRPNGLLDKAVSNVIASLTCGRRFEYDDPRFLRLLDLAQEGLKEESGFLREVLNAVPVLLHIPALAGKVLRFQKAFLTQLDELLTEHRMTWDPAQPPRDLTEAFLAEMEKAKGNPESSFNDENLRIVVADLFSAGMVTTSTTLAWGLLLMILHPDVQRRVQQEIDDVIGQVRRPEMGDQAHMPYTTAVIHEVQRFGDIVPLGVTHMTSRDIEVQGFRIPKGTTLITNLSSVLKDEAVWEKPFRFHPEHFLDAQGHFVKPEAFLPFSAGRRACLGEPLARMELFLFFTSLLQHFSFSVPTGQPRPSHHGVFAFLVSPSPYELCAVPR
Nuclear receptor subfamily 1 group I member 2 (Rattus norvegicus), sequence (Q9R1A7 whole entry, looked up): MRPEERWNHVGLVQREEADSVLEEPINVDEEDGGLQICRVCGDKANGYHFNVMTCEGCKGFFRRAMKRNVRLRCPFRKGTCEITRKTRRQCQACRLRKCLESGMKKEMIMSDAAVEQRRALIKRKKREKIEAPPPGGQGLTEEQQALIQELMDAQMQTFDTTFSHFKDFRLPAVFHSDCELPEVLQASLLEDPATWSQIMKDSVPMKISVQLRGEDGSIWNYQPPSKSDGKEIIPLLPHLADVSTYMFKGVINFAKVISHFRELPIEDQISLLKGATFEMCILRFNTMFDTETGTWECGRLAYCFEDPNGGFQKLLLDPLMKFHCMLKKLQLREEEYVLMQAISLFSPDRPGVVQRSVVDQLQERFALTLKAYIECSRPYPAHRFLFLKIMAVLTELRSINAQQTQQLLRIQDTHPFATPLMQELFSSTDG
Thyrotropin-releasing hormone receptor (Homo sapiens), sequence (P34981 whole entry, looked up): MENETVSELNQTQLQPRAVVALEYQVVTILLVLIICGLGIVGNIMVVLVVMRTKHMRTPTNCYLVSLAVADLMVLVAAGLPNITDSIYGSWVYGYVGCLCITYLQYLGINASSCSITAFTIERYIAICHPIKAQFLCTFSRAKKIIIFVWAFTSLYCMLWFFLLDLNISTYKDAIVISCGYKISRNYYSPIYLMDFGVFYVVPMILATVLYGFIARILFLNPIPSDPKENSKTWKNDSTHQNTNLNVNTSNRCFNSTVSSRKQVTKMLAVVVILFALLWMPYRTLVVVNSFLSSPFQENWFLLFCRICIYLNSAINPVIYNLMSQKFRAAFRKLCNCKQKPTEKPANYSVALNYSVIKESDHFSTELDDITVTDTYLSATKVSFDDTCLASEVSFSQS

O=C(Oc1cccc2cccnc12)c1ccccc1
active: Potency [1] 4.73 µM | Potency [5] 3.35 µM | Potency [6] 7.5 µM
inactive: Potency [2] | Potency [3] | Potency [4] | Potency [7] | max activation [8] -3.5% | Potency [9] | Potency [10] | Potency [11] | Potency [12]

C/C=C1/C(=O)C[C@H]2[C@@H]3CCC4=CC(=O)CC[C@]4(C)[C@H]3CC[C@]12C
active: Potency [6] 60.9 µM | Potency [12] 3.98 µM
inactive: Potency [2] | Potency [3] | Potency [7] | Potency [11]

O=C(NOCC1CC1)c1ccc(F)c(F)c1Nc1ccc(I)cc1Cl
inactive: Potency [2] | Potency [3] | Potency [13] | Potency [4] | Potency [14] | Potency [15] | Potency [7] | Potency [17] | Potency [11]
active: Potency [5] 18.8 µM | Potency [6] 18.8 µM | Potency [16] 26.6 µM | Potency [12] 0.246 µM

Oc1ccc(C2(c3ccc(O)cc3)CC3CC2C2CCCC32)cc1 (stereo not drawn)
active: Potency [1] 58.7 µM | Potency [5] 58.7 µM | Potency [6] 46.6 µM | Potency [16] 52.3 µM | Potency [12] 30.5 µM
inactive: Potency [3] | Potency [13] | Potency [4] | Potency [14] | Potency [7] | Potency [11]

OCCN1CCN(CC/C=C2/c3ccccc3Sc3ccc(C(F)(F)F)cc32)CC1
active: Potency [1] 29.8 µM | Potency [5] 29.8 µM | Potency [6] 29.8 µM | Potency [16] 33.5 µM | Potency [11] 6.92 µM | Potency [12] 34.7 µM
inactive: Potency [2] | Potency [13] | Potency [4] | Potency [14] | Potency [17] | max activation [8] -7.9%

CN1CCC(Nc2ncc3ncnc(Nc4ccc(F)c(Cl)c4)c3n2)CC1
inactive: Potency [2] | Potency [3] | Potency [4] | Potency [15] | Potency [7] | max activation [8] -19.5% | Potency [12]
active: Potency [5] 26.6 µM | Potency [6] 29.8 µM | Potency [17] 10.6 µM | Potency [10] 28.2 µM | Potency [11] 6.92 µM

CN(C)c1ccc(C2(c3ccc(N(C)C)cc3)OC(=O)c3cc(N(C)C)ccc32)cc1
active: Potency [12] 1.41 µM
inactive: Potency [1] | Potency [2] | Potency [3] | Potency [13] | Potency [4] | Potency [5] | Potency [15] | Potency [7] | Potency [16] | Potency [11]

O=C(Nc1cccc(C(F)(F)F)c1)c1cc(Br)cc(Br)c1O
active: Potency [18] 21.7 µM | Potency [5] 2.73 µM | Potency [6] 6.86 µM | Potency [17] 17.2 µM | Potency [12] 56.4 µM
inactive: Potency [4] | Potency [14] | Potency [15] | Potency [7] | max activation [8] -18.6% | Potency [9] | Potency [10] | Potency [11]

CC(C)(C)C(=O)OCOC(=O)C1N2C(=O)CC2S(=O)(=O)C1(C)C (stereo not drawn)
inactive: Potency [1] | Potency [2] | Potency [3] | Potency [13] | Potency [4] | Potency [14] | Potency [15] | Potency [6] | Potency [7] | Potency [16] | Potency [17] | Potency [11] | Potency [12]

CC(=O)S[C@@H]1CC2=CC(=O)CC[C@]2(C)[C@H]2CC[C@@]3(C)[C@@H](CC[C@@]34CCC(=O)O4)[C@H]12
active: Potency [12] 6.33 µM
inactive: Potency [3] | Potency [4] | Potency [14] | Potency [15] | Potency [7]

CC1=C(C(=O)OC(C)C)C(c2cccc([N+](=O)[O-])c2)C(C(=O)OC2CN(C(c3ccccc3)c3ccccc3)C2)=C(N)N1 (stereo not drawn)
active: Potency [16] 33.5 µM | Potency [17] 9.44 µM | Potency [10] 7.08 µM | Potency [12] 1.74 µM
inactive: Potency [2] | Potency [13] | Potency [4] | Potency [14] | max activation [8] -6.42% | Potency [9]

CCOc1ccc2nc3cc(N)ccc3c(N)c2c1
active: Potency [11] 15.5 µM
inactive: Potency [1] | Potency [3] | Potency [4] | Potency [14] | Potency [15] | Potency [7] | Potency [17] | max activation [8] 1.69% | Potency [9] | Potency [10] | Potency [12]

CC[C@@]1(O)C(=O)OCc2c1cc1n(c2=O)Cc2cc3c(CN(C)C)c(O)ccc3nc2-1
inactive: Potency [2] | Potency [3] | max activation [8] -5.54% | Potency [9] | Potency [10] | Potency [12]
active: Potency [15] 4.22 µM

CCCCC(CC)CN=C(N)NC(N)=NCCCCCCN=C(N)NC(N)=NCC(CC)CCCC (stereo not drawn)
inactive: Potency [4] | Potency [14] | Potency [15] | Potency [7] | Potency [17] | max activation [8] -27.3% | Potency [9] | Potency [10]
active: Potency [2] 19 µM | Potency [3] 23.9 µM | Potency [5] 16.8 µM | Potency [6] 16.8 µM | Potency [16] 26.6 µM | Potency [11] 1.23 µM | Potency [12] 17.4 µM
